In all, about 360,000 compounds went through this assay and about 25,000 (6.9%) were called active. Not shown: some 9% with an inconclusive outcome. The call rests on the fitted dose curve; in most records, active means well fitted inhibition curve with a large enough effect; inconclusive means small, poorly fitted or top-dose-only effect; inactive means flat fitted curve, though single readings scatter. The entries come from a sample that favours actives as a whole. Entries that show only a call come without a potency.
molecular target: Luciferin 4-monooxygenase (Photinus pyralis) (UniProt P08659); assay: qHTS profiling assay for firefly luciferase inhibitor/activator using purifed enzyme and Km concentrations of substrates (counterscreen for miR-21 project); settings: purified FLuc, luminescence inhibition; series mostly up to 57.5 µM; further: nearly all actives have a fitted effect of over 55% in size
Sequence (P08659 whole entry, looked up): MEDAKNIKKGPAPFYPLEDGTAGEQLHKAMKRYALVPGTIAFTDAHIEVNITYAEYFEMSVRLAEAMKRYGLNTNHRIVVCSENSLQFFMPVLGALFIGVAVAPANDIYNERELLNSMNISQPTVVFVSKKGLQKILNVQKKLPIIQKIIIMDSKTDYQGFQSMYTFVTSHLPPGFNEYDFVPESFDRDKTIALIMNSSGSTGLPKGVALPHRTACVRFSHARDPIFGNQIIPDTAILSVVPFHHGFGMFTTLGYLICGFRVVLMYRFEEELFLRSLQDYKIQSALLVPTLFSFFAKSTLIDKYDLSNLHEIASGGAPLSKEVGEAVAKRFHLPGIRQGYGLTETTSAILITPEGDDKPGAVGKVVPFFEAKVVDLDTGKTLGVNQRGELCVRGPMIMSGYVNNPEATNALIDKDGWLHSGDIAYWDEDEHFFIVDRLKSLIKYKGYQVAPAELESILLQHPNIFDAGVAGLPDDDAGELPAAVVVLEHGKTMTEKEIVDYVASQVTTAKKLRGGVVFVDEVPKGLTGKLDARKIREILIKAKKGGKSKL
Outline: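 Purified P. pyralis luciferase (10nM final) with 10uM D-luciferin and 10uM ATP (Km levels) in 50mM Tris acetate pH 7.5, 10mM Mg acetate, 0.01% Tween-20, 0.05% BSA; qHTS 6-point titration, ~60 µM downward; luminescence read.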
Potency means the concentration at half of the fitted maximal effect.

| SMILES | Potency |
| --- | --- |
| O=C(NNC(=O)c1cccnc1)Nc1ccccc1 | inactive |
| C=Cc1ccc(Cn2c(C(=O)O)c(CNC3CCCC3)c3ccc(C)cc32)cc1 | inactive |
| CCC1CCCCN1S(=O)(=O)Cc1ccccc1Cl (stereo unspecified) | inactive |
| CN(CC(=O)Nc1ccc(F)cc1)CC(=O)N1CCCCC1 | inactive |
| Cc1cc(NC(=O)CC(C)C)cc(-c2nc3ncccc3o2)c1O | inactive |
| Cc1ccccc1NC(=O)C1CCN(C(=O)NC2CCCCC2)CC1 | inactive |
| CC(C)c1nc2cc(C(=O)NC(C)c3cnn(C)c3)ccc2o1 (stereo unspecified) | inactive |
| CCOC(=O)C1CCC(CN(Cc2ccc(OC)cc2)S(=O)(=O)c2ccc(F)c(C(=O)Nc3cc(C)ccc3C)c2)CC1 (stereo unspecified) | inactive |
| COc1ccc(-c2nn(-c3ccccc3)cc2/C=C2/SC(=S)N(CCCC(=O)O)C2=O)c(C)c1 | inactive |
| COCCCNC(=O)c1ccc2c(c1)ncn2-c1ccccc1OC | inactive |
| O=C(CSCc1ccccc1)N1CCc2ccccc21 | 2.39 µM (active) |
| CC1(c2nnc(Cc3ccccc3)o2)CC(c2ccccc2F)=NO1 (stereo unspecified) | inactive |
| CCOc1ccccc1NC(=O)C1CCCN(S(=O)(=O)c2cn(C)cn2)C1 (stereo unspecified) | inactive |
| COCCn1cnc2c1c(=O)n(CC(=O)NN)c(=O)n2Cc1ccccc1 | inactive |
| Cc1[nH]n(-c2ccccc2)c(=O)c1/C=N/NC(=O)c1ccoc1C | 21.3 µM (active) |
| O=S(=O)(c1ccc(Cl)cc1)c1nnn2c1nc(NC1CCCC1)c1sccc12 | inactive |
| CCn1c(NC(=O)c2nn(C)cc2Br)nc2ccccc21 | inactive |
| CCC(=O)Nc1ccc2nc(SCC(=O)N3CCc4ccccc43)sc2c1 | inactive |
| Nc1nc(SCC(=O)Nc2ccc(Cl)c([N+](=O)[O-])c2)n[nH]1 | inactive |
| COCCN1C(=O)C(=O)/C(=C(/O)c2ccc(S(=O)(=O)N3CCOCC3)cc2)C1c1ccc(O)c(OC)c1 (stereo unspecified) | inactive |
| CC(C)c1cc(C(N)=O)c(NC(=O)c2cccc(COc3ccc(Br)cc3)c2)s1 | 19 µM (active) |
| Cc1cc(C(F)(F)F)n2ncc(-c3ccccc3)c2n1 | inactive |

| SMILES | Potency |
| --- | --- |
| COc1cccc(CNCCSc2nnnn2C)c1OCc1ccccc1Cl | inactive |
| CCn1ccnc1CN(C)C(=O)c1cc(COc2ccc(-n3cncn3)cc2)on1 | inactive |
| O=C(NC1CCN(S(=O)(=O)c2ccc(F)cc2)CC1)c1ccccc1 | inactive |
| Cc1ccc(CN2C(=O)SC(Nc3ccccc3)C2=O)cc1 (stereo unspecified) | inactive |
| O=C(Cc1cccs1)Nc1ccc([N+](=O)[O-])cc1 | inactive |
| CCOc1ccc(C(NC(=O)c2cc(OC)c(OC)c(OC)c2)c2cc(Cl)c3cccnc3c2O)cc1 (stereo unspecified) | inactive |
| CCC(=O)Nc1ccc(C(=O)Nc2cccc(OC)c2)cc1 | 23.9 µM (active) |
| COc1ccc(OC)c(Nc2nc3ccccc3n3cnnc23)c1 | inactive |
| Cc1ccc2c(N)c(C(=O)c3ccccc3)sc2n1 | 21.3 µM (active) |
| Cc1ccc2c(CN3CCN(S(=O)(=O)c4ccccc4C(F)(F)F)CC3)cc(=O)oc2c1 | inactive |
| COc1ccc(OC)c(CN2CCN(C(=O)CNC(=O)c3cc(C)cc(C)c3)CC2)c1 | inactive |
| COc1cccc(NC(=O)c2nn(C34CC5CC(CC(C5)C3)C4)cc2[N+](=O)[O-])c1 | inactive |
| CCC(=O)OCCNc1nc(-c2ccccc2)nc2ccccc12 | inactive |
| CC(=O)c1ccc(N2Cc3ccccc3C2)cc1 | 10.7 µM (active) |
| Cc1sc2ncnc(N3CCC(C(=O)Nc4ccc(F)cc4Cl)CC3)c2c1C | inactive |
| COc1cccc(OCCn2c(-c3ccc(Br)cc3)nc3ccccc3c2=O)c1 | inactive |
| C/C(=N\NC(=O)Cc1ccc(Br)cc1)c1cccnc1 | inactive |
| COC(=O)c1c(NC(=O)c2ccc(Cl)c(Cl)c2)sc2c1CCCC2 | inactive |
| Clc1ccc(Cc2nnc(-c3cccs3)o2)cc1 | 19 µM (active) |
| COC(=O)C(C)Oc1ccc2c(c1)O/C(=C\c1cccc(Br)c1)C2=O (stereo unspecified) | inactive |
| Cc1cc(C)c2oc(C(=O)Nc3ccc(S(=O)(=O)N(C)c4ccccc4)cc3)cc(=O)c2c1 | inactive |
| COc1cccc2[nH]c(C(=O)NCCc3ccccc3)cc12 | 23.9 µM (active) |

| SMILES | Potency |
| --- | --- |
| CCc1ccc(CNC(=O)c2cc3c(=O)n(CC)c4ccccc4c3s2)cc1 | inactive |
| COc1ccc(OC)c(NC(=O)c2ccc3c(c2)CCN3S(C)(=O)=O)c1 | inactive |
| CCCCCn1c(=O)[nH]c2cc(C(=O)NCCCN3CCCCC3C)ccc2c1=O (stereo unspecified) | inactive |
| CCOc1ccc(NC(=O)c2cc3c(=O)n(Cc4cccs4)ccc3nc2C)cc1 | inactive |
| CCCCCn1c(=O)[nH]c2cc(C(=O)Nc3cc(C)cc(C)c3)ccc2c1=O | inactive |
| Cc1cccc(NC(=O)Nc2ccc3c(c2)OCO3)n1 | 2.69 µM (active) |
| Cc1nn(-c2ccccc2)c(Cl)c1/C=C/C(=O)c1ccc(O)cc1 | 12 µM (active) |
| Oc1ccc2ccccc2c1N=Nc1nccs1 | 19 µM (active) |
| COc1cccc(C(=O)N2CCC(n3nccc3NC(=O)C3CCOC3)CC2)c1 (stereo unspecified) | inactive |
| CN(Cc1cccnc1)C(=O)c1cc(COc2ccc3ncccc3c2)on1 | inactive |
| CCOC(=O)C1CCCN(C(=O)/C=C/c2ccc(OC)cc2)C1 (stereo unspecified) | inactive |
| CSc1ccc(NC(=O)/C=C/C(=O)O)cc1 | inactive |
| CCOc1ccc(NCCC(=O)c2ccc3c(c2)OCO3)cc1 | 21.3 µM (active) |
| O=C(Nc1nc2cc3c(cc2s1)OCCO3)c1cccc(S(=O)(=O)N2CCOCC2)c1 | 7.57 µM (active) |
| COc1ccc(-c2nnc(SC(C)C(=O)NC3CC3)o2)cc1 (stereo unspecified) | inactive |
| COc1ccc(C/C(C)=N/NC(=O)c2cc(C)oc2C)cc1 | inactive |
| Cc1ccc2c(c1)N(CC(=O)N1CCOCC1)C(=O)CO2 | inactive |
| O=[N+]([O-])c1ccc2oc(-c3cccc(O)c3)nc2c1 | 2.13 µM (active) |
| COc1cc(OC)c(N(C)C(=O)c2cc3c(=O)oc4ccccc4c3s2)cc1Cl | inactive |
| CCOC(=O)c1ccc(NC(=O)C2CC(=O)NC(=Nc3ccc(C)c(C)c3)S2)cc1 (stereo unspecified) | inactive |
| N#Cc1c(NC(=O)C2CC(Cl)=CCC2C(=O)O)sc2c1CCCCC2 (stereo unspecified) | inactive |
| Nc1nc(COC(=O)CCC(=O)c2ccc(Cl)cc2)nc(Nc2ccccc2)n1 | inactive |
